Source: PubChem BioAssay (Tox21)
Results filed as inconclusive are left out. Entries that show only a call come without a potency. Activity calls are given as the source filed them. The call rests on the fitted dose curve; in most records, active means well fitted activation curve with a large enough effect in the repeat runs; inconclusive means weak or mixed curves; inactive means no such curve, though single readings can be large or run the other way.

These compounds were tested against Nuclear receptor subfamily 1 group I member 2 (Homo sapiens) (UniProt O75469) (assay: Human pregnane X receptor (PXR) small molecule agonists, qHTS assay (AID 1346982; further: nearly all actives have a fitted effect of over 35% in size)). Details: PXR-Luc HepG2, CYP3A4 luciferase reporter, 24 h; series mostly up to 92.4 µM.
Sequence of Nuclear receptor subfamily 1 group I member 2 (Homo sapiens) (O75469 whole entry, looked up): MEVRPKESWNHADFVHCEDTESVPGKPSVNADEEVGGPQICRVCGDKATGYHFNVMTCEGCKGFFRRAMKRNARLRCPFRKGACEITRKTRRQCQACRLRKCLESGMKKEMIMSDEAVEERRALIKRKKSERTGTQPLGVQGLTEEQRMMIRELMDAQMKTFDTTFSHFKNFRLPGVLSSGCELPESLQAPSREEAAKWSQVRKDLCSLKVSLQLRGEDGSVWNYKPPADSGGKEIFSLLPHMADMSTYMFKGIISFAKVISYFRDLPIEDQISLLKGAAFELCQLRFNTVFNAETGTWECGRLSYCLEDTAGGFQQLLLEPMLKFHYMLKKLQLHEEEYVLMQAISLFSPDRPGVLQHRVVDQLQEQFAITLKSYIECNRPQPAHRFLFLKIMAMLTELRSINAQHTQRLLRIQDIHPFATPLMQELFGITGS
From the text: National Center for Advancing Translational Sciences [NCATS]
NIH Chemical Genomics Center [NCGC]
U.S. Environmental Protection Agency [EPA]
National Institutes of Environmental Health Sciences [NIEHS]
National Toxicology Program [NTP]
The human pregnane X receptor (hPXR) regulates the expression of several drug metabolizing enzymes and induction of these proteins is a major mechanism for developing drug resistance in cancer. One such key enzyme catalyzing the drug metabolism is cytochrome P450 3A4 (CYP3A4). Changes in CYP3A4 expression affect drug metabolism, thereby reducing the therapeutic efficacy and altering toxicological response to a drug and which finally causes adverse drug interaction. To screen Tox21 libraries for compounds that activate hPXR-mediated CYP3A4 gene expression, PXR-Luc HepG2 cells were used.
PXR-Luc HepG2 cells were dispensed at 2,000 per well in 5uL of assay medium containing 5% charcoal-stripped FBS into white solid bottom 1536-well plates (Corning Life Sciences, Corning, NY) using a Multidrop Combi (Thermo Scientific, Waltham, MA) dispenser. The assay plates were incubated at 37 C and 5% CO2 for 5hr, and then 23nL of compounds dissolved in DMSO and positive control were transferred using a Pintool station (Wako, San Diego, CA). The assay plates were incubated at 37C and 5% CO2 for 24hr. For luciferase read, 4uL of ONE-Glo reagent (Promega Corporation, Madison, WI) was added to each well of the assay plates using Flying Reagent Dispenser (FRD, Aurora Discovery, San Diego, CA) and incubated the assay plates at room temperature for 30min. The luminescence signal was quantified using a ViewLux plate reader (Perkin Elmer, Shelton, CT).
Potency means the concentration at half of the fitted maximal effect.

Row | Compound | Potency | activation
1 | Nc1ccc2cc(S(=O)(=O)O)cc(O)c2c1 | 6.08 µM (active) | 
2 | O=C1c2ccccc2C(=O)N1CCl | inactive | 
3 | CCC(CC)CO | inactive | 
4 | Cc1cccc(C)c1OCC(C)N (stereo not given) | inactive | 
5 | CN=C(NC#N)Nc1ccc(C2=NNC(=O)CC2C)cc1 (stereo not given) | inactive | 
6 | Cc1cccc(C)c1NC(=O)c1ccccc1C(=O)O | inactive | 
7 | CC(C)CCCCOC(=O)c1ccccc1C(=O)OCCCCC(C)C | inactive | 
8 | CC(=C(CCOC(=O)C(C)C)SSC(CCOC(=O)C(C)C)=C(C)N(C=O)Cc1cnc(C)nc1N)N(C=O)Cc1cnc(C)nc1N | inactive | 
9 | CC(=O)N[C@@H](CCC(=O)O)C(=O)O | inactive | 
10 | On1nnc2ccccc21 | inactive | 
11 | CC(CC=O)CCCC(C)(C)O (stereo not given) | inactive | 
12 | FC(F)(F)c1ccccc1-n1ccnc1 | inactive | 
13 | CC(CN)CC(C)(C)CCN (stereo not given) | inactive | 
14 | CO[C@@H]1[C@@H](OC(N)=O)[C@@H](O)[C@H](Oc2ccc3c(O)c(NC(=O)c4ccc(O)c(CC=C(C)C)c4)c(=O)oc3c2C)OC1(C)C | inactive | 
15 | C[C@H](CCC(=O)O)[C@H]1CC[C@H]2[C@@H]3C(=O)C[C@@H]4CC(=O)CC[C@]4(C)[C@H]3CC(=O)[C@]12C | inactive | 
16 | CCOC(=O)CC(=O)c1ccccc1 | 68.6 µM (active) | 
17 | C#CC(C)N(C)C(=O)Nc1ccc(Cl)cc1 (stereo not given) | 61.1 µM (active) | 
18 | COc1cc(C(=S)N2CCOCC2)cc(OC)c1OC | inactive | 
19 | CCOC(=O)/C=C/c1ccccc1 | inactive | 
20 | O=C(CCNNC(=O)c1ccncc1)NCc1ccccc1 | inactive | 

Row | Compound | Potency | activation
21 | CC(C)(C)c1n[nH]c(=S)n(N)c1=O | inactive | 
22 | CCOc1cc(NC(C)=O)ccc1C(=O)OC | inactive | 
23 | CCOC(=O)c1ncn2c1CN(C)C(=O)c1cc(F)ccc1-2 | inactive | 
24 | CN(C)CCOCCO | inactive | 
25 | CC/C=C\CC1=C(C)CCC1=O | 34.4 µM (active) | 
26 | CCc1ccc(C=O)cc1 | inactive | 
27 | C=CCCCCCCCCCCCC | inactive | 
28 | O=C(CS(=O)Cc1ccco1)NC/C=C\COc1cc(CN2CCCCC2)ccn1 (stereo not given) | inactive | 
29 | Cc1ccc2c(c1)OCC(=O)CO2 | inactive | 
30 | CCOC(=O)c1ccc(OC(=O)CCCCCN=C(N)N)cc1 | inactive | 
31 | O=C(O)CCSSCCC(=O)O | inactive | 
32 | Nc1ncnc(Nc2ccccc2)n1 | inactive | 
33 | C=C(C)C(=O)OCCN(CC)CC | inactive | 
34 | OCCC(F)(F)C(F)(F)C(F)(F)C(F)(F)C(F)(F)C(F)(F)C(F)(F)C(F)(F)F | inactive | 
35 | C=C(C)C(=O)OCCNC(C)(C)C | inactive | 
36 | C=CC(OCC)OCC | inactive | 
37 | O=S(O)(O)=S |  | 4.46% [at 8.39 µM] (inactive)
38 | CC(C)C(=O)OCCc1ccccc1 | inactive | 
39 | COc1ccc2nc(SCc3ncc(C)c(OC)c3C)[nH]c2c1 | 23.7 µM (active) | 
40 | CC(C)c1ccc2cc(C(C)C)ccc2c1 | 61.1 µM (active) | 
